The values that follow come from article PMC4081100, “A DNA-binding-site landscape and regulatory network analysis for NAC transcription factors in Arabidopsis thaliana”.

Holding throughout (test): universal protein binding microarray (PBM); transcription factors of Arabidopsis thaliana; high values mean tight binding
Assay [1] deals with T1, GST-ANAC092(1-176) (Arabidopsis thaliana, UniProt Q9FKA0 1-176).
T1 sequence: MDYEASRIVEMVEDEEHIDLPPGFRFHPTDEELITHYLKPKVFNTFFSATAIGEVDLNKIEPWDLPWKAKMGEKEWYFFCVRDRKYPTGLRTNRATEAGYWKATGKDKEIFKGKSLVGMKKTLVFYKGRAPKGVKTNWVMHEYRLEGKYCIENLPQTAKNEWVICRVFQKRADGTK
As to conditions: protein: recombinant; tags: GST; chain copies: 2; dsDNA, one strand shown. In outline: (§1)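 GST-tagged proteins (NAC-domain, full-length or DNA-binding-domain) were induced in cells, with zinc acetate supplied for zinc-finger proteins, then purified on glutathione–Sepharose 4B. Each was tested in duplicate at 200 to 500 nM final on custom all-10-mer Agilent 4 × 180K arrays rendered double-stranded by primer extension. The binding value is the normalised enrichment score (E-score) across gapped and ungapped 8-mers.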

Assay [2] deals with GST-NTL6(1-168) (Arabidopsis thaliana, UniProt Q9SCK6 1-168). Conditions: protein: recombinant; tags: GST; chain copies: 2; dsDNA, one strand shown. In outline: as §1
GST-NTL6(1-168), sequence (Q9SCK6 1-168): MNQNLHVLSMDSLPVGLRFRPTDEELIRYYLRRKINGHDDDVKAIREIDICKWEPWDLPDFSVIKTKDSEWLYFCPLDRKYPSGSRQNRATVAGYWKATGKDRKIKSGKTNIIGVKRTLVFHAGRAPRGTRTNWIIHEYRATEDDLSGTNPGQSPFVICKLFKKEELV
The target in assay [3] is T2, GST-ANAC019 NAC domain (Arabidopsis thaliana, UniProt Q9C932 14-162).
T2 sequence: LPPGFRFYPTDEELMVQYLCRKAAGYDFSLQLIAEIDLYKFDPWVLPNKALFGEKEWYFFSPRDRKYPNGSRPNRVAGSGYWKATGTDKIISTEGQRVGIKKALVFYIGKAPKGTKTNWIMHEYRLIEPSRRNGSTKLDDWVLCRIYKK
Conditions: protein: recombinant; tags: GST; chain copies: 2; dsDNA, one strand shown. In outline: as §1

Assay [4] addresses T3, GST-ATAF1 NAC domain (Arabidopsis thaliana, UniProt Q39013 7-158).
T3 sequence: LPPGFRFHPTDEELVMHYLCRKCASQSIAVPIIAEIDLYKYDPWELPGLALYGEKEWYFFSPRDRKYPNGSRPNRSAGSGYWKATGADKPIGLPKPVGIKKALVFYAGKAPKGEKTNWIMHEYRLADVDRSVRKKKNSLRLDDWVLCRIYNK
Conditions: protein: recombinant; tags: GST; chain copies: 2; dsDNA, one strand shown. In outline: as §1

Assay [5] has as its target T4, GST-ANAC092(1-285) full length (Arabidopsis thaliana, UniProt Q9FKA0 1-285).
T4 sequence: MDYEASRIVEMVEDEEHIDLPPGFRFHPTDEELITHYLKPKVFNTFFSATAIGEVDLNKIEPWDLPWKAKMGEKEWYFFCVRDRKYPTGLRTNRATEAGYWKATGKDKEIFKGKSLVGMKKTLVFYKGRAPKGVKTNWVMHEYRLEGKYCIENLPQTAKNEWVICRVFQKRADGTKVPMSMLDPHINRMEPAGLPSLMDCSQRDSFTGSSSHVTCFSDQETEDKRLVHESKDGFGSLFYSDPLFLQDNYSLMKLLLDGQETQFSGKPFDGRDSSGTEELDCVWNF
Conditions: protein: recombinant; tags: GST; chain copies: 2; dsDNA, one strand shown. In outline:
as §1

Assay [6] concerns the target T5, GST-NST2(1-184) (Arabidopsis thaliana, UniProt Q9M274 1-184).
T5 sequence: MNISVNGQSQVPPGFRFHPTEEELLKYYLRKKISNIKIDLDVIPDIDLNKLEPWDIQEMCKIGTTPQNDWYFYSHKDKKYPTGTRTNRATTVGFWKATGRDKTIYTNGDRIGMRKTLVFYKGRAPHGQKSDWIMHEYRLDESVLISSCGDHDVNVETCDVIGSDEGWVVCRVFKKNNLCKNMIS
As to conditions: protein: recombinant; tags: GST; chain copies: 2; dsDNA, one strand shown. In outline:
as §1

The target in assay [7] is T6, GST-NTL8 NAC domain (Arabidopsis thaliana, UniProt Q9XIN7 14-156).
T6 sequence: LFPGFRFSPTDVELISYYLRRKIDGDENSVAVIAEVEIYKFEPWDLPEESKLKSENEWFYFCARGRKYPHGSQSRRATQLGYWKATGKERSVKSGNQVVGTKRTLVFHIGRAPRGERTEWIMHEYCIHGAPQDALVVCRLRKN
Conditions: protein: recombinant; tags: GST; chain copies: 2; dsDNA, one strand shown. A digest of the protocol: as §1

Assay [8] addresses T7, GST-SND1(1-203) (Arabidopsis thaliana, UniProt Q9LPI7 1-203).
T7 sequence: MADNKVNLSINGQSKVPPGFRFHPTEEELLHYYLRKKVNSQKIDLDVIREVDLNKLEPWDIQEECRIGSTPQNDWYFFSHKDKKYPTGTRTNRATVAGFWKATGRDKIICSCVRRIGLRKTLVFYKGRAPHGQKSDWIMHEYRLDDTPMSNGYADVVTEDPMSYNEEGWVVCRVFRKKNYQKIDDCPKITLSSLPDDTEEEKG
Conditions: protein: recombinant; tags: GST; chain copies: 2; dsDNA, one strand shown. A digest of the protocol:
as §1

Assay [9] deals with T8, GST-VND7 NAC domain (Arabidopsis thaliana, UniProt Q9C8W9 9-158).
T8 sequence: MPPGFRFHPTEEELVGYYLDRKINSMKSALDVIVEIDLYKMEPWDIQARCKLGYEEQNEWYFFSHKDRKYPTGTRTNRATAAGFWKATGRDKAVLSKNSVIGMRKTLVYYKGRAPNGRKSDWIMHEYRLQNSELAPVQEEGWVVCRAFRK
Conditions: protein: recombinant; tags: GST; chain copies: 2; dsDNA, one strand shown. In outline: as §1

Assay [10] deals with GST-WRKY1(266-371) (Arabidopsis thaliana, UniProt Q9SI37 266-371). As to conditions: protein: recombinant; tags: GST; dsDNA, one strand shown. A digest of the protocol:
as §1

Assay [11] addresses T9, GST-ANAC055(1-171) (Arabidopsis thaliana, UniProt Q9LDY8 1-171).
T9 sequence: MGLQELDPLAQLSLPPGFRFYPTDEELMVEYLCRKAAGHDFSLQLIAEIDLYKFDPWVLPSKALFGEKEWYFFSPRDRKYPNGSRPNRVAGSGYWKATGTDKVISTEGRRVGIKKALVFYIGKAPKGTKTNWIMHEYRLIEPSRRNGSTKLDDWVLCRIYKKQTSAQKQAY
As to conditions: protein: recombinant; tags: GST; chain copies: 2; dsDNA, one strand shown. A digest of the protocol: as §1

The target of assay [12] is T10, GST-NAP(1-166) (Arabidopsis thaliana, UniProt O49255 1-166).
T10 sequence: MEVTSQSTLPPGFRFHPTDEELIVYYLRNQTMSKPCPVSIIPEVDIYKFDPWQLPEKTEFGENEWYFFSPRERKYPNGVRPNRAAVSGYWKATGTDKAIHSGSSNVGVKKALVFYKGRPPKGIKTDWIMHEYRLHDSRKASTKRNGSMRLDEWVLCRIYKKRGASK
Conditions: protein: recombinant; tags: GST; chain copies: 2; dsDNA, one strand shown. In outline: as §1

Assay [13] concerns the target T11, GST-VND3 NAC domain (Arabidopsis thaliana, UniProt Q9FH59 12-162).
T11 sequence: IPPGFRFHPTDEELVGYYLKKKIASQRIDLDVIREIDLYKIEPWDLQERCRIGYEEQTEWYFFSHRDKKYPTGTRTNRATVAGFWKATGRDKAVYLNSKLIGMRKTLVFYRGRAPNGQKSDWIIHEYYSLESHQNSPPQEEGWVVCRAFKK
Conditions: protein: recombinant; tags: GST; chain copies: 2; dsDNA, one strand shown. In outline:
as §1

GST-WRKY1(266-371), sequence (Q9SI37 266-371): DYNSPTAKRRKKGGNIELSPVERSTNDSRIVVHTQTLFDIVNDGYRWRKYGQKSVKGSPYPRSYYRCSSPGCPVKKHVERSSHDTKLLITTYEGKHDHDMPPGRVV

As for CCCTCCCC, the binding signal is 0.299 E-score in assay [1]; 0.353 E-score in assay [2]; 0.226 E-score in assay [3]; 0.121 E-score in assay [4]; 0.308 E-score in assay [5]; 0.169 E-score in assay [6]. Besides, the binding signal in assay [7] turned out to be 0.336 E-score; in [8], 0.405 E-score; in assay [9], 0.198 E-score; in assay [10], 0.0672 E-score.

With ACGTTATC, the binding signal worked out at 0.384 E-score in assay [1]; 0.0511 E-score in assay [11]; 0.17 E-score in assay [4]; 0.431 E-score in assay [5]; 0.162 E-score in [12]; 0.299 E-score in assay [6]. In addition, the binding signal in [8] was found to be 0.423 E-score; in [13], 0.208 E-score.

CAGTCAAA: the binding signal came to 0.125 E-score in assay [1]; 0.0796 E-score in [2]; 0.0978 E-score in [3]; 0.063 E-score in assay [11]; 0.11 E-score in [4]; 0.0634 E-score in [5]. Further, the binding signal in assay [12] was 0.0821 E-score; in [7] it was 0.104 E-score; in assay [8] it was 0.124 E-score; in assay [9], 0.0973 E-score; in assay [10], 0.478 E-score.

Consider CACGCATA, for which the binding signal amounted to 0.397 E-score in [1]; 0.0626 E-score in assay [11]; 0.411 E-score in assay [5]; 0.147 E-score in assay [12]; 0.121 E-score in assay [6]; 0.18 E-score in [8]. In addition, the binding signal in assay [13] worked out at 0.116 E-score.

Consider TCACGCCA, for which the binding signal is 0.436 E-score in assay [1]; 0.223 E-score in [3]; 0.156 E-score in assay [11]; 0.178 E-score in assay [4]; 0.454 E-score in assay [5]; 0.0509 E-score in assay [12]. In addition, the results for the binding signal in [6], in assay [8] and in assay [13] were 0.263 E-score, 0.358 E-score and 0.0902 E-score, respectively.

Take ATTAAGTA: the binding signal in assay [1] stood at 0.0822 E-score; in assay [2], 0.441 E-score; in assay [11], 0.182 E-score; in assay [4], 0.215 E-score; in [5], 0.144 E-score; in assay [6] it was 0.231 E-score. In addition, the binding signal amounted to 0.267 E-score in [8] and 0.131 E-score in assay [13].

TGACCGAA: the binding signal in assay [8] worked out at 0.0502 E-score; in assay [10], 0.459 E-score.

Regarding CTTGCTTC, the binding signal worked out at 0.288 E-score in [1]; 0.295 E-score in assay [2]; 0.0507 E-score in [3]; 0.368 E-score in assay [5]; 0.204 E-score in assay [6]; 0.303 E-score in assay [7]. Besides, the binding signal in assay [8] is 0.403 E-score; in [9], 0.0829 E-score.
